Screening data from PubChem.
Shown are actives, neighbours in structure and some others; about 2.1% of the full set was active somewhere.
Abeta yeast res – qHTS for compounds that reverse cellular toxicity of Amyloid beta (A-beta) peptide in yeast: Primary Screen; Potency, µM (series often up to 46.1 µM), usual class: activators; yeast expressing A-beta42, growth rescue, OD600, 48 h; response scale: 0% DMSO, 100% iron-clioquinol control; hit rate 0.063% among 410,000; note: nearly all actives have a fitted effect of over 55% in size
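Yeast growth medium received pinned compounds, then yeast cells expressing toxic A-beta were added; plates incubated at 30 C for 48 hr. Growth read as absorbance at 600 nm, normalized to DMSO and equimolar FeCl3 plus clioquinol controls.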
aSyn yeast inh – qHTS of alpha-syn Inhibitors; hit rate 0.14% among 370,000; Potency, µM (series often up to 46.1 µM), for inactives: at the highest dose growth rescue (activation), actives largely listed as activators; Yeast expressing alpha-synuclein, growth rescue, BacTiter-Glo, 24 h; note: % of control where 0% means no effect; nearly all actives have a fitted effect of over 65% in size
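Galactose-induced alpha-syn yeast (OD600=0.02, raffinose-pregrown) + pinned cpd, 24 hr, 30 deg C; growth by BacTiter-Glo luminescence. Growth restoration scores as activation.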
TDP-43 yeast inh – qHTS of TDP-43 Inhibitors; AID 652104, 2013; hit rate 1.8% among 410,000; TDP-43 expressing yeast growth rescue, BacTiter-Glo, 24 h; Potency, µM (highest dose often 46.1 µM), without a hit: top-dose growth rescue (activation), hits mostly activators; note: % of control where 0% means no effect; nearly all actives have a fitted effect of over 50% in size
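In this qHTS, compounds that restore growth of yeast expressing TDP-43 appear as activators. Cells (OD600=0.02, galactose medium, raffinose-pregrown) are incubated with compound 24 hr at 30 deg C and growth is quantified by BacTiter-Glo.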
FUS yeast rescue – qHTS for Suppressors of FUS Proteinopathy: Primary screen using FUS-linked yeast assay; Potency, µM (highest dose often 76.6 µM), actives largely listed as activators; S. cerevisiae FUS-expressing, growth rescue, OD600, 24 h; AID 1347120, 2019; hit rate 0.24% among 390,000;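 note: plate controls were DMSO vehicle for no effect and reference control for full effect; nearly all actives have a fitted effect of over 55% in size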
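FUS-expressing yeast, raffinose-pregrown, induced in 2% galactose minimal medium at OD 0.005; compounds in a dilution series, 24hr at 30C. Growth restoration read as absorbance at 600 nm. CP55940 positive control, DMSO negative.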
Starred values were filed as active, the others as inactive; i = inactive; ? = inconclusive; . = no result shown; ! = a repeat was not active; [ ] = dose if it differs, or a comment. Calls come from the whole dose curve; as a rule, active = well fitted curve in the direction sought with a large enough effect; inconclusive = small, poorly fitted or top-dose-only effect, or another doubt; inactive = no such curve, though single readings can be large; an effect the other way counts as inactive or inconclusive. Potency is the fitted concentration of half-maximal effect.

SMILES | Abeta yeast res | aSyn yeast inh | TDP-43 yeast inh | FUS yeast rescue
Cc1ccc(Sc2nnc(-c3ccccc3)cc2C#N)cc1 | i | 3.8% | 21.1% | i
COC(=O)C1(Cc2ccc(O)cc2)OC(=O)C(O)=C1c1ccc(O)cc1 (stereo not drawn) | i | -7.3% | 19.9% | i
COc1ccc(N(CC(=O)Nc2cc(C)on2)S(=O)(=O)c2ccc(Cl)cc2)cc1 | i | 0.7% | 17.2% | i
COc1ccccc1Cc1c(-c2ccc(OC)c(OC)c2)nc2c(C)cc(Br)cn12 | i | 0.6% | 17.8µM* | ?
N#CCCN(Cc1cccnc1)C(=O)c1sc2cc(F)ccc2c1Cl | i | 24.3% | 8.1% | i
CC(C)(C)C(=O)NC(=S)Nc1cc(C(F)(F)F)ccc1N1CCOCC1 | i | 18.5% | 3.7% | i
Cc1ccc(SCCN2CCC(NC(=O)OCc3ccccc3)CCC2=O)cc1 (stereo not drawn) | i | -0.1% | 13.5% | ?
COC(=O)COc1cccc(NC(=O)C(c2ccccc2)c2ccccc2)c1 | i | -0.3% | 9.9% | i
O=C(CSc1ccccc1Cl)N1CCC(c2nc3ccccc3s2)CC1 | i | ? | ? | i
COc1ccc(Cc2nnc(SCc3ccc([N+](=O)[O-])cc3)o2)cc1 | i | 6.5% | 17.8µM* | i
CC(C)(C)N1C(=O)[C@H]2[C@@H](c3ccc(Br)cc3)N3C(=O)N(c4cccc(Br)c4)C(=O)[C@@]3(Cc3ccccc3)[C@H]2C1=O | i | 1.2% | 6.8% | 5.01µM*
COc1ccc(/C=C2\SC(=O)NC2=S)cc1OC | i | -15.9% | 8.91µM* | i
COc1cc(C(O)c2nc(-c3cncnc3)cs2)ccc1F (stereo not drawn) | i | -0.4% | ? | i
Cc1sc(NC(=O)c2ccco2)c(C(c2cccnc2)N2CCN(c3ccc(F)cc3)CC2)c1C (stereo not drawn) | i | ? | 25.1µM* | ?
Cn1nccc1-c1ccc(C(=O)NCc2ccc(Cl)cc2)c2occc12 | i | 5.6% | 22.4µM* | ?
Cc1ccc(S(=O)(=O)N2C(=O)CCC2C(=O)N2CCCCC2)cc1 (stereo not drawn) | i | -0.7% | 18.2% | i
N#Cc1cc(-c2ccccc2)oc1/N=C/c1ccccc1O | i | 0.8% | 2.6% | i
CC(=O)c1ccccc1NC(=O)COC(=O)C1CCCN1S(=O)(=O)c1ccccc1F (stereo not drawn) | i | 14.1µM* | 16.7% | i
O=c1c2ccccc2nc(/C=C/c2cccc3ccccc23)n1-c1ccc(F)cc1F | i | . | 9.5% | 31.6µM*
CCCCN(C)C(=O)c1cc2cc3cc(OC)ccc3nc2o1 | i | 3.6% | ? | i
CCOC(=O)Cn1c(=O)c2c(nc(Br)n2Cc2ccc(Cl)cc2)n(C)c1=O | i | -18.5% | -19.0% | .
OCCN1CCN(c2nccn3ccnc23)CC1 | i | -0.5% | 13.2% | i
O=C(Cc1ccccc1)NC1CCCCN(Cc2ccc(Cl)cc2)C1=O (stereo not drawn) | . | . | . | i
Oc1cccc(C=NN=C2c3ccccc3-c3ccccc32)c1 | i | -27.7% | 28.2µM* | .
COc1ccccc1NC(=O)COc1ccc(-c2nn(C)c(=O)c3ccccc23)cc1 | i | 0.0% | 22.4µM*! | i
SMILES | Abeta yeast res | aSyn yeast inh | TDP-43 yeast inh | FUS yeast rescue
Cc1cc(NC(=O)COC(=O)c2c(Cl)cccc2Cl)no1 | i | -2.6% | 15.8µM* | i
C=C1CCC2C(C)(C)[C@H](O)CC[C@@]2(C)[C@@H]1COc1cc(=O)oc2ccccc12 (stereo partly drawn) | i | -25.3% | 3.3% | 35.5µM*
O=C(Nc1ncc2c(n1)-c1ccccc1CC2)c1ccc(Cl)cc1 | i | 12.8% | 3.2% | i
CCOc1ccc(C2C(C(=O)c3ccc(C)o3)=C(O)C(=O)N2Cc2cccnc2)cc1 (stereo not drawn) | i | -7.2% | -23.6% | ?
O=C(CSc1nc(=O)n2cc(Cl)ccc2n1)Nc1cccc2ccccc12 | i | 5.5% | 7.08µM* | i
O=C(C[C@H]1C/C=C\C[C@H](Cc2ccc(F)cc2)C(=O)O[C@@H](c2ccccc2)CNC1=O)N[C@H](CO)Cc1ccccc1 | i | 1.5% | 10.0% | 28.2µM*
CSc1ccc(S(=O)(=O)NCC(=O)OCC(=O)N2CCCC2=O)cc1[N+](=O)[O-] | i | -4.7% | 11.1% | i
Cc1ccccc1CNc1nc(N(C)C)nc2c1cnn2C | i | . | 20µM* | i
COc1ccc(NC(=O)c2ccc3ncsc3c2)cc1 | ? | -27.1% | 7.08µM* | i
O=C(Cc1c(F)cccc1Cl)OCC(=O)N1CCc2ccccc21 | i | 6.8% | 11.2µM* | i
CCOc1ccc(-c2nnc3ccc(SC(C)C)nn23)cc1 | i | -6.7% | 15.8µM* | i
O=C(OCn1ncc(Br)c(Br)c1=O)c1ccccc1Cl | i | -6.6% | 6.31µM* | i
Cc1ccsc1-c1nc(CSCC(=O)N2CCN(c3ccccc3)CC2)c(C)o1 | i | 16.1% | 12.6µM* | i
Cc1ccc(S(=O)(=O)N(C)C[C@@H]2OCCCC[C@@H](C)Oc3ccc(NS(=O)(=O)c4c(C)noc4C)cc3C(=O)N([C@H](C)CO)C[C@@H]2C)cc1 | i | 3.1% | 11.4% | 15.8µM*
CC(C)COC(=O)N(C)C[C@@H]1OCc2cnnn2CCCC(=O)N([C@H](C)CO)C[C@@H]1C | i | 3.3% | 8.2% | i
CCc1nn(CC(=O)NCCc2ccc(OC)cc2OC)c(=O)c2cc3sccc3n12 | i | . | 7.9% | i
Cc1cc(C(=O)CCl)c(C)n1CCc1ccccc1 | i | -11.3% | 10µM* | i
CC(=O)Nc1ccccc1OCC(=O)c1cc(C)n(Cc2cccs2)c1C | i | -10.0% | 22.4µM* | i
COc1cc(OC)cc(C(=O)NNC(=S)NCc2ccco2)c1 | i | -12.8% | -22.6%[0.397 µM] | i
O=C(CSCC(=O)N1CCCCC1)Nc1nc(-c2cccs2)cs1 | i | -1.0% | 31.6µM* | i
C=CCn1c(C)cc(C(=O)CSc2nnc(NC(C)C)s2)c1C | i | -10.0% | 22.4% | i
CCCCn1c(N)c(N(CC(C)C)C(=O)c2ccc(Cl)c(S(=O)(=O)N3CCCC3)c2)c(=O)[nH]c1=O | i | -15.7% | -9.2% | 31.6µM*
CCNC(=S)N/N=C/c1cc(C)ccc1C | 4.47µM* | 2.3% | 22.3% | i
CC1CCc2nn(CC(=O)NCCC3=CCCCC3)cc2C1 (stereo not drawn) | ? | -1.7% | 17.8µM* | i
CCCC(=O)N1c2ccccc2C(=C2SC(C(=O)OC)=C(C(=O)OC)S2)C(=S)C1(C)C | i | -2.6% | ? | i
SMILES | Abeta yeast res | aSyn yeast inh | TDP-43 yeast inh | FUS yeast rescue
COc1ccc(CCNC(=S)Nc2cccc(C)c2C)cc1 | i | ? | ? | .
COc1ccc(-c2nc3ccccc3c(=O)n2O)cc1 | i | 31.6µM* | -44.7% | i
CC(=O)Nc1ccc(Nc2cc(C)nc3c(-c4ccc(Cl)cc4)cnn23)cc1 | i | -0.3% | 3.16µM* | .
O=C(Nc1nnc(-c2cccs2)o1)c1cccc(Oc2ccccc2)c1 | i | ? | 3.98µM* | i
Cc1ccc(/C(N)=N/OC(=O)C(C)c2ccc([N+](=O)[O-])cc2)cc1 (stereo not drawn) | ? | 0.1% | -61.2% | i
O=C(c1cncs1)N1CCCC(CNS(=O)(=O)c2cccs2)C1 (stereo not drawn) | i | 5.6% | -2.7% | i
COC(=O)[C@]12C[C@H](CC(=O)NCCCN3CCCC3=O)C(=O)N(Cc3ccco3)C1=C[C@H](C1CCCC1)O[C@@H]2C | . | . | . | i
COc1ccc(N2CCN(c3nc(-c4cccs4)nc4ccccc34)CC2)cc1 | i | -8.6% | 12.6µM* | ?
